Here are results for one sequence from PMC7862700, “An all-to-all approach to the identification of sequence-specific readers for epigenetic DNA modifications on cytosine”.

What all share (experiment): DAPPL (digital affinity profiling via proximity ligation, sequencing); 10 mM Tris-HCl pH 7.5, 50 mM NaCl, 1 mM DTT, 4% glycerol, room temperature, 30 min; GST-TFs on glutathione beads, 16-mer random dsDNA library, 0.1% formaldehyde crosslink after washing; high values mean tight binding
The target in one test is T1, FLI1 (Homo sapiens, UniProt Q01543 1-452).
T1 sequence: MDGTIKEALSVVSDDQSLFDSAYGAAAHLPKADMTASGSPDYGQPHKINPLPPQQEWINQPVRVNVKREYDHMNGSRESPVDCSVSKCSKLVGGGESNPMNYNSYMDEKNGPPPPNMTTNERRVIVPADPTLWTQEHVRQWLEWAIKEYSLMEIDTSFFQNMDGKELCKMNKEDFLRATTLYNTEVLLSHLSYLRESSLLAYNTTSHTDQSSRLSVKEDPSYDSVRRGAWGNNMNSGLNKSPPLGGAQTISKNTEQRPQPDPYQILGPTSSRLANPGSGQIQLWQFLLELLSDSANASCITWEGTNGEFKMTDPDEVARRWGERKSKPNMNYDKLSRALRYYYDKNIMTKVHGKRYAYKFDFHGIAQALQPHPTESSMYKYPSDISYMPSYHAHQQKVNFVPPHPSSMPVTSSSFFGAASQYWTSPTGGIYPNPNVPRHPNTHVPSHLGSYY
The conditions noted are these: protein: recombinant; tags: N-terminal GST; dsDNA, one strand shown. The method, boiled down: (§1)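 Yeast served to express human transcription factors as GST fusions, which were then captured on glutathione beads and labelled with DNA barcodes. Pooled with a tag-only sample, they were incubated with 200 nmole of a 16-mer random double-stranded DNA library for 30 min at room temperature in Tris/NaCl/DTT/glycerol buffer, washed, crosslinked with 0.1% formaldehyde, ligated by proximity, amplified by PCR and sequenced. Dividing each hexamer's read frequency for a factor by its frequency for the tag-only sample gives the binding signal.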

In another test the target is T2, ELK1 (Homo sapiens, UniProt P19419 1-428).
T2 sequence: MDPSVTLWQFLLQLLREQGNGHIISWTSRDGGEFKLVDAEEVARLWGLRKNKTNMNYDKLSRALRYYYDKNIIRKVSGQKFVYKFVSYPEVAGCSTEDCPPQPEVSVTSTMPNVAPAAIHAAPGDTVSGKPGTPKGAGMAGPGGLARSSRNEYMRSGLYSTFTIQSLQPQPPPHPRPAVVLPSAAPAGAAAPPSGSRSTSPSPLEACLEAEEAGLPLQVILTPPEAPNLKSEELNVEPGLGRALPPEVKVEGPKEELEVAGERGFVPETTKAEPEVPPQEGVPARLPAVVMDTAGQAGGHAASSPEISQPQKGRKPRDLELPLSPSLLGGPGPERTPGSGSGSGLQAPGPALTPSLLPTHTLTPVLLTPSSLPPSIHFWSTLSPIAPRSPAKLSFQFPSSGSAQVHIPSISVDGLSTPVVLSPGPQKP
The conditions noted are these: protein: recombinant; tags: N-terminal GST; dsDNA, one strand shown. Put shortly: as §1

In the next test the target is T3, GABPA (Homo sapiens, UniProt Q06546 1-454).
T3 sequence: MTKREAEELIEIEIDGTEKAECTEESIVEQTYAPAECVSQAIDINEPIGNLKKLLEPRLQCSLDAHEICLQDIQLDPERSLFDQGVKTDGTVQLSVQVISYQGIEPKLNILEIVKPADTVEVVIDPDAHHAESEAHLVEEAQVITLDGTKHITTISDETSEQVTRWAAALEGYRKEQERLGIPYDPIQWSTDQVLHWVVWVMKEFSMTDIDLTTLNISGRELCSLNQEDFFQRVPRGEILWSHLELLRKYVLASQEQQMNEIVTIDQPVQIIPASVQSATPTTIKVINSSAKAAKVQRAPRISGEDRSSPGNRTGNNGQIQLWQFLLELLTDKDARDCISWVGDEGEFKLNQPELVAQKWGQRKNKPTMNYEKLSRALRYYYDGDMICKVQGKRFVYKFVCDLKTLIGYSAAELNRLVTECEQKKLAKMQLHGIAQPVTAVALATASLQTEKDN
As to conditions: protein: recombinant; tags: N-terminal GST; dsDNA, one strand shown. Put shortly:
as §1

In the next test the target is T4, ERG (Homo sapiens, UniProt P11308 1-479).
T4 sequence: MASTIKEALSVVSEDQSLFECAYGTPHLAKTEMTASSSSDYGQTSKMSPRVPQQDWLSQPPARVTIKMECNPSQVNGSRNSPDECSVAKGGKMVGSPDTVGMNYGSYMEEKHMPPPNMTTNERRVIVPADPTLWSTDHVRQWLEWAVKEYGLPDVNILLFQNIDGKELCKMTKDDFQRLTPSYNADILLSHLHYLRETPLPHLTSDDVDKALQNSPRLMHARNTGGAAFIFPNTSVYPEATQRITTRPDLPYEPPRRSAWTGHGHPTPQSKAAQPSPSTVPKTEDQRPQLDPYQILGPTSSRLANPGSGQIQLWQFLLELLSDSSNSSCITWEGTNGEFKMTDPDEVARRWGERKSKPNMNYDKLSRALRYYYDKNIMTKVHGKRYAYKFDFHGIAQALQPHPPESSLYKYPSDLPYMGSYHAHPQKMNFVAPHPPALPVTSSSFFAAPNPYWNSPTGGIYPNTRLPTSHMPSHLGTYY
As to conditions: protein: recombinant; tags: N-terminal GST; dsDNA, one strand shown. The method, boiled down: as §1

A further test addresses ELF1 (Homo sapiens, UniProt P32519 1-619). The conditions noted are these: protein: recombinant; tags: N-terminal GST; dsDNA, one strand shown. Put shortly: as §1
The target of another test is T5, EHF (Homo sapiens, UniProt Q9NZC4 1-300).
T5 sequence: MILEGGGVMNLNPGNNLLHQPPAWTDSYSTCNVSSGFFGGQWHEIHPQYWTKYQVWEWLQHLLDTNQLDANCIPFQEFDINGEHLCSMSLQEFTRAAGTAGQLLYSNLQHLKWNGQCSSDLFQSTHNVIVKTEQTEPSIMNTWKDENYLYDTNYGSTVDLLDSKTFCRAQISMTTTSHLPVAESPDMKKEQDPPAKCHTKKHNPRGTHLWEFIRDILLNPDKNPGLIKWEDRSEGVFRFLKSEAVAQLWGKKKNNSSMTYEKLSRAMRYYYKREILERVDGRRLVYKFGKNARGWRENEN
The conditions noted are these: protein: recombinant; tags: N-terminal GST; dsDNA, one strand shown. The method, boiled down: as §1

The target in another test is SPI1 (Homo sapiens, UniProt P17947 1-270). The conditions noted are these: protein: recombinant; tags: N-terminal GST; dsDNA, one strand shown. The method, boiled down:
as §1

The target in another test is SPIB (Homo sapiens, UniProt Q01892 1-262). As to conditions: protein: recombinant; tags: N-terminal GST; dsDNA, one strand shown. Put shortly: as §1
Another test concerns the target T6, ELK3 (Homo sapiens, UniProt P41970 1-407).
T6 sequence: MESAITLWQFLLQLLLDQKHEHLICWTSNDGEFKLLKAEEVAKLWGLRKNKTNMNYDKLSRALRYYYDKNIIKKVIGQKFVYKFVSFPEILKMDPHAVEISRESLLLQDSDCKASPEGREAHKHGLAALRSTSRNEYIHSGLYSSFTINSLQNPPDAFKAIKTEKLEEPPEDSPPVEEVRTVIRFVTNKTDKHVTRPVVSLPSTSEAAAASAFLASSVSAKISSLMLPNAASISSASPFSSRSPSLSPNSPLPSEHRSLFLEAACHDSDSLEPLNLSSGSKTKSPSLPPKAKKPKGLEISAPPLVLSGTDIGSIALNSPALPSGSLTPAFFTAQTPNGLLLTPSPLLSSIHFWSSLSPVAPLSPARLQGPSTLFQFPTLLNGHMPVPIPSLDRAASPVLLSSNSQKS
As to conditions: protein: recombinant; tags: N-terminal GST; dsDNA, one strand shown. Put shortly: as §1

The next test addresses T7, FEV (Homo sapiens, UniProt Q99581 1-238).
T7 sequence: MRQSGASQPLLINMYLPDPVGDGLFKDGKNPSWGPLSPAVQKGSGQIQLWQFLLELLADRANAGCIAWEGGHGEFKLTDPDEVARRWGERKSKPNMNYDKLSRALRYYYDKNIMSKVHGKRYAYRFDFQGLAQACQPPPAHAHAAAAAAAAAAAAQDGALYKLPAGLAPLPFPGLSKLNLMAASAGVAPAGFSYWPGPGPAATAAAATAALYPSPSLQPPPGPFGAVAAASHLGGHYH
As to conditions: protein: recombinant; tags: N-terminal GST; dsDNA, one strand shown. The method, boiled down:
as §1

A further test has as its target ETV5 (Homo sapiens, UniProt P41161 1-510). The conditions noted are these: protein: recombinant; tags: N-terminal GST; dsDNA, one strand shown. The method, boiled down:
as §1

The target of a further test is HSF1 (Homo sapiens, UniProt Q00613 1-529). As to conditions: protein: recombinant; tags: N-terminal GST; chain copies: 3; dsDNA, one strand shown. The method, boiled down:
as §1

A further test concerns the target T8, SPIC (Homo sapiens, UniProt Q8N5J4 1-248).
T8 sequence: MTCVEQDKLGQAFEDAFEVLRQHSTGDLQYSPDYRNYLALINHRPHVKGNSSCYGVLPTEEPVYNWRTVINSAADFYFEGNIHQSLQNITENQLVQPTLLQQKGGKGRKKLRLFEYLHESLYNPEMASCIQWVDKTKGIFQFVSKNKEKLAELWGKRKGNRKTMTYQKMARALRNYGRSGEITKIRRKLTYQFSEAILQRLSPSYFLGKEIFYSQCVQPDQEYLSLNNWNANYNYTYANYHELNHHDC
As to conditions: protein: recombinant; tags: N-terminal GST; dsDNA, one strand shown. The method, boiled down:
as §1

The target of a further test is ELF4 (Homo sapiens, UniProt Q99607 1-663). The conditions noted are these: protein: recombinant; tags: N-terminal GST; dsDNA, one strand shown. Put shortly:
as §1

In a further test the target is T9, ELK4 (Homo sapiens, UniProt P28324-2 1-405).
T9 sequence: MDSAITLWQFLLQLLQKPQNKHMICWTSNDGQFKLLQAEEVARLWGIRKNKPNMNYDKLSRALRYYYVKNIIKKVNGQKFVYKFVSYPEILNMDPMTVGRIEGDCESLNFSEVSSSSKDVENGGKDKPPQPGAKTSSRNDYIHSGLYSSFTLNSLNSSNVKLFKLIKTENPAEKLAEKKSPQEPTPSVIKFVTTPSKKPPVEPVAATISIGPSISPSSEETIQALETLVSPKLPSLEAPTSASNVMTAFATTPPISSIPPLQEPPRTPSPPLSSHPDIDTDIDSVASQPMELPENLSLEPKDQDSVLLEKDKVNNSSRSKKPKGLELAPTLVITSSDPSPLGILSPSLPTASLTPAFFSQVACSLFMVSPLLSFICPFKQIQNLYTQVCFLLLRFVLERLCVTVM
As to conditions: protein: recombinant; tags: N-terminal GST; dsDNA, one strand shown. The method, boiled down: as §1

For a further test, the target named is T10, ETV2 (Homo sapiens, UniProt O00321 1-342).
T10 sequence: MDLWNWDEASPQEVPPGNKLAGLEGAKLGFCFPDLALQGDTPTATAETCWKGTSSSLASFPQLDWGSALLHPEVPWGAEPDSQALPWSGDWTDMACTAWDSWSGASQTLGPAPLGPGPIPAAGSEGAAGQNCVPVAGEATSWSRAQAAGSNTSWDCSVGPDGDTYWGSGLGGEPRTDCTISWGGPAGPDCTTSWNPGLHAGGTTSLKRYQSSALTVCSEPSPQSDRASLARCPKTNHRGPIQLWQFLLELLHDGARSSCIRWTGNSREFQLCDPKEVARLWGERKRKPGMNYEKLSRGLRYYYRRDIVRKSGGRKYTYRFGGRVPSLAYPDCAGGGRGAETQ
As to conditions: protein: recombinant; tags: N-terminal GST; dsDNA, one strand shown. The method, boiled down: as §1

The target in the next test is T11, ELF3 (Homo sapiens, UniProt P78545 1-371).
T11 sequence: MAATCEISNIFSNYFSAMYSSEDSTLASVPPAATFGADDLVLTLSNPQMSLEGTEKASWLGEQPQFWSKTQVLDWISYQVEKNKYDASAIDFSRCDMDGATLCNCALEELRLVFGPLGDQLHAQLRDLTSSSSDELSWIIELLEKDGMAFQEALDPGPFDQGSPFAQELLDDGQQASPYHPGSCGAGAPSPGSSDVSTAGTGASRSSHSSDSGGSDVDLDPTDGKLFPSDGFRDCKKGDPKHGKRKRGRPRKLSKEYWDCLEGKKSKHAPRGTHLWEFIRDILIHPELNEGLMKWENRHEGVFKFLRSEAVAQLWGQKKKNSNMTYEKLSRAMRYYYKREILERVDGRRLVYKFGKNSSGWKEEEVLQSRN
The conditions noted are these: protein: recombinant; tags: N-terminal GST; dsDNA, one strand shown. Put shortly: as §1

A further test deals with CRX (Homo sapiens, UniProt O43186 1-299). The conditions noted are these: protein: recombinant; tags: N-terminal GST; dsDNA, one strand shown. Put shortly: as §1
A further test deals with ETV1 (Homo sapiens, UniProt P50549 1-477). The conditions noted are these: protein: recombinant; tags: N-terminal GST; dsDNA, one strand shown. The method, boiled down:
as §1

Sequence of ELF1 (P32519 whole entry): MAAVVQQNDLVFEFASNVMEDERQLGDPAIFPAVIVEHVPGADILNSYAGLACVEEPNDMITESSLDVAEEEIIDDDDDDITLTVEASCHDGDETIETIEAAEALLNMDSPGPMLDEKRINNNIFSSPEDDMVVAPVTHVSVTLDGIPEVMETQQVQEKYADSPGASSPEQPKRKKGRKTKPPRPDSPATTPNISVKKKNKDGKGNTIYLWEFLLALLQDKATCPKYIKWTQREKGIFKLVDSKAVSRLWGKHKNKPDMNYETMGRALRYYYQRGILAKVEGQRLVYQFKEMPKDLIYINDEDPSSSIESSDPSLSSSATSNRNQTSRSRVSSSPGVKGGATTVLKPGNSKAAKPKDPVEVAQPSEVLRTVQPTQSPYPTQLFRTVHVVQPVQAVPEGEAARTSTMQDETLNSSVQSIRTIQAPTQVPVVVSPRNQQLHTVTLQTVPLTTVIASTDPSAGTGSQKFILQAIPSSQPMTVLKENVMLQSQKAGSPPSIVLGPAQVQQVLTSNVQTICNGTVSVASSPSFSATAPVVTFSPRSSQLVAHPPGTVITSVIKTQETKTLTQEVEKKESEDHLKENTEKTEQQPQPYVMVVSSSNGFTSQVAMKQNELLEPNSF
Sequence of ELF4 (Q99607 whole entry): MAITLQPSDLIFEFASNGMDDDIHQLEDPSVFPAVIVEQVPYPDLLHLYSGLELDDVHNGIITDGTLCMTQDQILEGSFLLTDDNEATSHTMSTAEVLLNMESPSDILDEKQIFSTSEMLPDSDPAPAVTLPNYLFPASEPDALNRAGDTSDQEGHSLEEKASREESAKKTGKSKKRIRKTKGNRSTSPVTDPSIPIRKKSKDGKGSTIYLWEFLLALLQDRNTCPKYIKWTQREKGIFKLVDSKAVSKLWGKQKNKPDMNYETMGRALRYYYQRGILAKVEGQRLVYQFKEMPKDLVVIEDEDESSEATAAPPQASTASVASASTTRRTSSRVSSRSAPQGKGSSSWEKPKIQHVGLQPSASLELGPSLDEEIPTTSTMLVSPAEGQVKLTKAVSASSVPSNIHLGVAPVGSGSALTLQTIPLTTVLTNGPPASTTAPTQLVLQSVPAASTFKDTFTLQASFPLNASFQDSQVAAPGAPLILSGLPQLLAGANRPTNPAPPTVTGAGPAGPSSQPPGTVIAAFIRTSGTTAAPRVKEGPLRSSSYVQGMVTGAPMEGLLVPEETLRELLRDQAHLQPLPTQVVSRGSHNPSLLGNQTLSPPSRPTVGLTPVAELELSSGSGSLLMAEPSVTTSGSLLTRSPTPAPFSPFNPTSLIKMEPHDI
Sequence of SPIB (Q01892 whole entry): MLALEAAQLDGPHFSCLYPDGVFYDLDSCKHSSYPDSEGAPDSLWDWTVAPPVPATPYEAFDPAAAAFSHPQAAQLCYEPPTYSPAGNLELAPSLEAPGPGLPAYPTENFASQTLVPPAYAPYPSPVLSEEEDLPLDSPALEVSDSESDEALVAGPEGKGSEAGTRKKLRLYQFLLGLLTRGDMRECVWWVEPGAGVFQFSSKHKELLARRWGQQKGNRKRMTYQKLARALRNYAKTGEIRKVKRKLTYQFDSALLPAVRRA
Sequence of HSF1 (Q00613 whole entry): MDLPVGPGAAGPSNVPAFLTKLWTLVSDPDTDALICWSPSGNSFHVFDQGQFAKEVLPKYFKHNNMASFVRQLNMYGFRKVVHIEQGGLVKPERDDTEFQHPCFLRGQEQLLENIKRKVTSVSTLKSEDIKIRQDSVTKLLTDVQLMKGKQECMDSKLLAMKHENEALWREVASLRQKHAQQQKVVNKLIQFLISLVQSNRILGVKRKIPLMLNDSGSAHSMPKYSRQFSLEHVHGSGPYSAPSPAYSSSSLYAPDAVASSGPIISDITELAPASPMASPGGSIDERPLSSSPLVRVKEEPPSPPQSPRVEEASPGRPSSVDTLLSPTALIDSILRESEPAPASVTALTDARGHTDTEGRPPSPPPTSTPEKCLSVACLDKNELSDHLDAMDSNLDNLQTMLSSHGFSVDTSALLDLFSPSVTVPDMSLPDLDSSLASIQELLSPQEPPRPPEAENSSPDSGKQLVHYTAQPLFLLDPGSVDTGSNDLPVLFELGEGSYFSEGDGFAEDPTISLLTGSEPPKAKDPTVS
Sequence of ETV5 (P41161 whole entry): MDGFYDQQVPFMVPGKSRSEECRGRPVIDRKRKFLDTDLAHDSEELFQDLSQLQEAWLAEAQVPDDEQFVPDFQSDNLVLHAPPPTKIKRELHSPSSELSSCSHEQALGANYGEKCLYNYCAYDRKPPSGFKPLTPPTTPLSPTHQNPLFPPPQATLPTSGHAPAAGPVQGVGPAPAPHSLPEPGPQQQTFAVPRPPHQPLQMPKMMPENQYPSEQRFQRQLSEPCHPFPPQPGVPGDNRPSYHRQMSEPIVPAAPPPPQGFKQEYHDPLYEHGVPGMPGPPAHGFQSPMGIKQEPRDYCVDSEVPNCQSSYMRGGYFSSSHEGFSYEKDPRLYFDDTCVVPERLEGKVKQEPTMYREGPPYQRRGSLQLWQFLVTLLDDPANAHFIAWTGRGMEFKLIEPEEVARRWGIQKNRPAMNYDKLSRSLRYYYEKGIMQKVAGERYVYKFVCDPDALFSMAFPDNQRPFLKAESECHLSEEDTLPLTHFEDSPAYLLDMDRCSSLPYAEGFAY
Sequence of ETV1 (P50549 whole entry): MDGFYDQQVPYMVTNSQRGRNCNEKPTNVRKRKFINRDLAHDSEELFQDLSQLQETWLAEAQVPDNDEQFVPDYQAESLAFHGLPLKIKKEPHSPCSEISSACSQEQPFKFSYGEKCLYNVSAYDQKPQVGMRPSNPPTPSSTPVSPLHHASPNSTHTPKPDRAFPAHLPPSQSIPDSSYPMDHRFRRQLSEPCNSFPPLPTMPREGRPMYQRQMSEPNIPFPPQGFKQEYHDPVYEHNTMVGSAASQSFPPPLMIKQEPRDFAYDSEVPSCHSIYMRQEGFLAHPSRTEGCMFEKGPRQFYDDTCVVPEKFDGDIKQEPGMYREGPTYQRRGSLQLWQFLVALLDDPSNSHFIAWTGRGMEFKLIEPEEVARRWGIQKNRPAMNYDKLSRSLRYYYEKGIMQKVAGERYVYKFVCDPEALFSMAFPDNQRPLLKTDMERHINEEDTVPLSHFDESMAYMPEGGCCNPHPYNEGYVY
Sequence of CRX (O43186 whole entry): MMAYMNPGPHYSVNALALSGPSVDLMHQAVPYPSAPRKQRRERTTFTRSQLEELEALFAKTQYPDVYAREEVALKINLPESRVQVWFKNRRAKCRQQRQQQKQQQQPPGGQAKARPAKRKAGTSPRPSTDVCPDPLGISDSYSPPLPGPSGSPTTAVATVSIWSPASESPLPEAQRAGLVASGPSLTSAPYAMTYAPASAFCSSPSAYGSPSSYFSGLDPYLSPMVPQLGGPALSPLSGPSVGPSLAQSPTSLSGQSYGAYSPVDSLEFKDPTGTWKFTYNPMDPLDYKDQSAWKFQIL

As to CGAACA, the binding signal with FLI1 was 1.09 fold enrichment (6-mer frequency, TF over GST control); with ELK1 it was 1.08 fold enrichment (6-mer frequency, TF over GST control); with GABPA, 1.11 fold enrichment (6-mer frequency, TF over GST control); in the test with ERG it was 1.11 fold enrichment (6-mer frequency, TF over GST control); with ELF1 it was 1.13 fold enrichment (6-mer frequency, TF over GST control); with EHF, 1.14 fold enrichment (6-mer frequency, TF over GST control). Moreover, the binding signal with SPI1 is 1.15 fold enrichment (6-mer frequency, TF over GST control); in the test with SPIB it was 1.19 fold enrichment (6-mer frequency, TF over GST control); with ELK3, 1.09 fold enrichment (6-mer frequency, TF over GST control); in the test with FEV, 1.06 fold enrichment (6-mer frequency, TF over GST control); with ETV5, 1.14 fold enrichment (6-mer frequency, TF over GST control); with HSF1, 1.76 fold enrichment (6-mer frequency, TF over GST control). Besides, the binding signal is 1.11 fold enrichment (6-mer frequency, TF over GST control) with SPIC; 1.19 fold enrichment (6-mer frequency, TF over GST control) with ELF4; 1.17 fold enrichment (6-mer frequency, TF over GST control) with ELK4; 1.22 fold enrichment (6-mer frequency, TF over GST control) with ETV2; 1.2 fold enrichment (6-mer frequency, TF over GST control) in the test with ELF3; 1.1 fold enrichment (6-mer frequency, TF over GST control) with CRX. In the test with ETV1, the binding signal is 1.1 fold enrichment (6-mer frequency, TF over GST control).
